Assay outcomes deposited in PubChem by several laboratories.
The list is not random: actives were taken first. Their share in the collection is about 5.4%.
PP5 inh: PP5 phosphatase inhibitors, primary screen, biochemical, fluorescence; purified PP5c, OMFP substrate fluorescence; inhibition, % at 6.7 µM; hit rate 0.18% among 320,000;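 active means inhibition above the campaign's mean inhibition across all tested compounds plus 3 SD, cut at about 9.5% in these data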;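 further: 0% = DMSO only and 100% = 100 µM cantharidin control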
PP1 counter: PP1-alpha phosphatase inhibitors, primary screen, counter-screen for PP5 inhibitor project, biochemical, fluorescence, OMFP substrate, single point; Serine/threonine-protein phosphatase PP1-alpha catalytic subunit (Homo sapiens), P62136; purified PP1alpha; inhibition, % at 6.7 µM; hit rate 0.9% among 320,000; AID 2235, 2010;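 active means inhibition above the mean inhibition of all tested compounds plus 3 SD, computed separately for each screening campaign, cut at about 15% in these data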
Target sequence (P62136 whole entry, looked up): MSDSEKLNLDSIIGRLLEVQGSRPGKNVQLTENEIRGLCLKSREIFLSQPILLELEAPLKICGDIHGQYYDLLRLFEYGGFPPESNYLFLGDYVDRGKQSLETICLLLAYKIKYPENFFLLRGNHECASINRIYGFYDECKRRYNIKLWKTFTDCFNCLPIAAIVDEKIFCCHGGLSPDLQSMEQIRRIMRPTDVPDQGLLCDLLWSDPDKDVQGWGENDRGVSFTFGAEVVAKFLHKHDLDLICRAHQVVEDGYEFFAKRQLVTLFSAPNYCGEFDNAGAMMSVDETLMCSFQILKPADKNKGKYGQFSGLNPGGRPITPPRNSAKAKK
ALR H2O2 inh: inhibitors of human ALR sulfhydryl oxidase, primary screen, biochemical, H2O2 detection, HRP-luminol luminescence, single point; FAD-linked sulfhydryl oxidase ALR (Homo sapiens), P55789; purified ALR, DTT oxidation; inhibition, % (no concentration beside the values); hit rate 3.8% among 290,000; AID 485317, 2010;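 active means mean replicate inhibition above about 79%, with every replicate also reaching it, limit read from the data; inconclusive means only one of the two criteria met; inactive means mean below limit and not every replicate reaching it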
CSC inhib: cancer stem cell viability inhibitors, primary screen, luminescence. cancer stem cell-like cells viability. inhibition, % at 7.5 µM. hit rate 1.1% among 300,000. AID 2717, 2010; in the data active means inhibition above about 75%; inconclusive means no clear call, values can overlap the other calls; tested in HMLE shEcad cells
Calb FLC: C. albicans growth inhibition with fluconazole, primary screen, CaCi-2 strain, Alamar Blue fluorescence | hit rate 0.57% among 300,000 | growth inhibition, % (concentration not given with the values) | C. albicans CaCi-2 (fluconazole-resistant clinical isolate) + fluconazole, 48 h;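 active means growth inhibition above about 58% in most replicates, limit read from the data, passing the limit was not always enough; inconclusive means exactly half the replicates above a set limit; inactive means most replicates below a set limit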;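 further: all wells also contain fluconazole at 8 µg/ml as a sub-toxic cotreatment; 0% = median of DMSO wells and 100% = median of geldanamycin control wells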
* = called active by the depositor; ? = inconclusive; . = no result shown.

SMILES	PP5 inh	PP1 counter	ALR H2O2 inh	CSC inhib	Calb FLC
COc1ccc(S(=O)(=O)Nc2cc(SCC(=O)O)c(O)c3ccccc23)cc1	4.5	0.6	56.4	36.9	60.0
Cc1cc(C(=O)CSc2nnc(-c3cccs3)n2Cc2ccccc2)c(C)n1C	1.9	2.6	-3.5	11.9	-16.8
Cc1nn(Cc2ccccc2)c(C)c1C(=O)OCC(=O)c1cc(C)n(CC(F)(F)F)c1C	5.9	4.2	-11.6	77.6*	-12.8
O=C(CSc1ccc(-c2ccccc2)nn1)c1cccs1	-0.6	7.6	91.9*	7.4	23.8
N#Cc1ccccc1OCC(=O)NNC(=O)CNC(=O)c1cccc(Br)c1	1.0	-1.5	.	.	.
O=C(c1cccc(C(F)(F)F)c1)C1CCCN(C(=O)/C=C/c2cnc[nH]2)C1 (centres undefined)	.	.	-2.3	.	-1.3
Cc1cc(NC(=O)c2ccc(Cl)cc2)c(C)cc1O	-0.2	-3.2	20.2	-5.1	4.3
NC[C@@H]1O[C@H](C23CC4CC(CC(C4)C2)C3)Cc2c1ccc(O)c2O	1.8	1.4	.	40.1	101.4*
CC(C)c1ccc(NC2CCCN(C(=O)c3cc(C(C)C)nc(N)n3)C2)cc1 (centres undefined)	-1.3	-0.5	96.8*	7.4	18.7
O=[N+]([O-])c1ccc(N/N=C\c2cccnc2)nc1	1.8	1.9	0.9	-8.9	16.2
Cc1cccc(NC2=NC(=S)N(CC#N)C23CCCCC3)c1	-2.5	-0.7	.	4.5	23.0
Cc1cccc(-n2c(-c3ccoc3C)n[nH]c2=S)c1	-2.1	-4.7	91.0*	-20.0	9.2
c1nc(NCC2CCCO2)c2[nH]cnc2n1 (centres undefined)	1.4	-3.5	-10.5	.	10.8
CCOc1ccc(CNc2ccc(CNc3ncn[nH]3)cc2)cc1	1.2	-0.5	3.2	0.5	102.0*
CC(C)N=c1cc2n(-c3ccc(Cl)cc3)c3ccccc3nc-2cc1Nc1ccc(Cl)cc1	4.7	3.5	-18.2	104.2*	.
Cc1cc(C)c2cccc(N)c2n1	-0.7	2.8	-9.5	2.3	6.2
COc1ccc(OC)c(C(C(=O)NCc2ccco2)N(C(=O)Cn2nnc3ccccc32)C(C)C)c1 (centres undefined)	2.3	-0.1	1.2	-4.9	-7.0
COc1ccc2nc3oc(C(=O)N4CC(C)CC(C)C4)cc3cc2c1 (centres undefined)	2.1	-0.3	1.6	19.6	1.5
O=C1NN(c2ccc(F)cc2)C(=O)/C1=C\c1cnn(-c2ccccc2)c1	-0.7	1.9	-3.0	-3.2	-42.2
Cc1cc(C(=O)Nc2ccccc2C(=O)O)oc1C	-4.1	1.3	97.6*	-10.7	-4.5
COc1ccccc1C(CNC(=O)c1ccc(S(=O)(=O)NCc2ccco2)cc1)N(C)C (centres undefined)	1.2	-2.3	0.0	-12.8	-1.6
COc1ccc(-c2nc(CS(=O)CC(=O)NCCN3CCCCC3C)c(C)o2)cc1OC (centres undefined)	-8.9	2.1	99.5*	1.7	-5.1
Cc1cc(CSC(=N)N)c(CSC(=N)N)cc1C	2.9	3.9	99.0*	-1.3	-5.7
C=CCn1c(NC(=O)c2ccc(Br)o2)c(C(=O)OCC)sc1=S	3.8	-0.4	8.4	.	92.6*
Cc1ccc(-c2nc(CS(=O)(=O)CC(=O)N3CCOCC3)c(C)o2)cc1	3.2	-3.6	-7.8	-11.2	2.8
SMILES	PP5 inh	PP1 counter	ALR H2O2 inh	CSC inhib	Calb FLC
Cc1ccc(C(=O)Oc2cccc(-n3cnnn3)c2)cc1	-1.4	-1.7	-2.0	-8.1	3.9
Cc1nc2ccccc2c(=O)n1/N=C/c1ccc(O)c(O)c1O	0.0	8.8	98.5*	-3.1	12.5
CCCOc1ccc(Br)cc1CSC(=N)N	2.0	-6.8	-55.5	26.0	-29.3
Cc1ccc2nc(-c3cccc(-c4cccc(Cl)c4)c3)c(NCc3ccccc3)n2c1	5.4	15.8*	26.2	?	0.0
Cc1[nH]c2ccccc2c1C(=O)CCl	.	.	.	.	95.7*
CCOc1ccc(NC(=O)C2CCC(CNc3c(N4CCCCC4)c(=O)c3=O)CC2)cc1 (centres undefined)	0.6	3.2	-0.9	-7.7	-1.3
Cc1c(C(=O)OC/C(O)=C(\C#N)c2nc3ccccc3[nH]2)oc2ccc(Br)cc12	-1.4	-2.0	3.5	27.0	1.1
O=C(NCC(=O)N(c1ccc2c(c1)OCO2)C(C(=O)NC1CCCC1)c1ccncc1)c1ccco1 (centres undefined)	0.6	-5.0	-98.2	.	5.2
